# Test results from PubChem BioAssay (NCATS).
# Results filed as inconclusive are left out. Some compounds were tested as several samples or in several runs, with calls that do not always agree. Activity calls are given as the source filed them. Calls come from the whole dose curve; as a rule, active = well fitted inhibition curve with a large enough effect in the repeat runs; inconclusive = weak or mixed curves; inactive = flat fitted curve, though single readings scatter.
# Target: Cytochrome P450 2D6 (Homo sapiens) (UniProt P10635)
# Sequence (P10635 whole entry, looked up): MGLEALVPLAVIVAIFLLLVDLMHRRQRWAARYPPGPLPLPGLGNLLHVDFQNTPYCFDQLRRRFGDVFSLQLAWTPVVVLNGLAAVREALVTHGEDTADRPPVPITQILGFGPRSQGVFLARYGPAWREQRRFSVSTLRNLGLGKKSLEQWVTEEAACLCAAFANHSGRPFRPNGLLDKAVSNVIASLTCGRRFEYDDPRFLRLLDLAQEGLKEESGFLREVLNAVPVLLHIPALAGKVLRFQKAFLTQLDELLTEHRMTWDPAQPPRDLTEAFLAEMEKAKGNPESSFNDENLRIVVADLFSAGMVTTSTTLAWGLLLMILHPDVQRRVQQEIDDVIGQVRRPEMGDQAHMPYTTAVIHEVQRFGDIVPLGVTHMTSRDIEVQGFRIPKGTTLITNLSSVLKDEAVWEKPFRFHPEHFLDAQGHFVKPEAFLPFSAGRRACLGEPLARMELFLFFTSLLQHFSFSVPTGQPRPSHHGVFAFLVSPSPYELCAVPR
# Assay: Cytochrome P450 family 2 subfamily D member 6 (CYP2D6) small molecule antagonists: luciferase biochemical (cell-free) qHTS assay (AID 1645840); note: nearly all actives have a fitted effect of over 55% in size
# Conditions: P450-Glo CYP2D6 enzyme, luciferin luminescence, 1 h; series mostly up to 57.4 µM; activity change, negative = inhibition: at the top concentration
# Summary of the method: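 P450-Glo luminescent screen: recombinant CYP2D6 enzyme–proluciferin substrate mix preincubated with compound 10 min at room temperature, then NADPH regeneration added for 1 h at room temperature. Detection reagent added for 20 min; luciferin light read as relative luminescence units.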
# % is set by controls: 0 for no effect and ±100 for the full control effect; potency is the fitted concentration of half-maximal effect.
Structure (SMILES),"activity change, negative = inhibition",Potency
OC[C@H]1O[C@H](O[C@]2(CCl)O[C@H](CCl)[C@@H](O)[C@@H]2O)[C@H](O)[C@@H](O)[C@H]1Cl,-23.2% (inactive),
NC(CO)(CO)CO,3.56% (inactive),
CN1CCN(C(c2ccccc2)c2ccccc2)CC1,,4.9 µM (active)
OCc1ccccc1O,2.39% (inactive),
O=C(OCC(O)CO)c1ccccc1Nc1ccnc2cc(Cl)ccc12 (stereo unspecified),,8.71 µM (active)
N[C@@H](CCC(=O)N[C@@H](CS)C(=O)NCC(=O)O)C(=O)O,11.8% [at 23.9 µM] (inactive),
OC[C@H]1O[C@@H](n2cnc3c(=S)nc[nH]c32)[C@H](O)[C@@H]1O,5.17% (inactive),
CCCCCCC[N+](CC)(CC)CCCCc1ccc(Cl)cc1,,0.0977 µM (active)
CCN(CC)CCNC(=O)COc1ccc(Cl)cc1,,13.8 µM (active)
Oc1cc(O)c2c(c1)O[C@H](c1ccc(O)c(O)c1)[C@H](O)C2,3.15% (inactive),
Cc1ccnc(NS(=O)(=O)c2ccc(N)cc2)n1,3.73% (inactive),
CCCCCCCCCCCCCCNCCO,,6.17 µM (active)
CC[N+](CC)(CCNC(=O)C(=O)NCC[N+](CC)(CC)Cc1ccccc1Cl)Cc1ccccc1Cl,,15.5 µM (active)
Cc1nc2n(c(=O)c1CCN1CCC(c3noc4cc(F)ccc34)CC1)CCC[C@H]2O,,12 µM (active)
C[C@H](CCC(=O)O)[C@H]1CC[C@H]2[C@@H]3C(=O)C[C@@H]4CC(=O)CC[C@]4(C)[C@H]3CC(=O)[C@]12C,4.18% (inactive),
CC(C)=CCC1C(=O)N(c2ccccc2)N(c2ccccc2)C1=O,10.5% (inactive),
COc1c(C)c2c(c(O)c1C/C=C(\C)CCC(=O)O)C(=O)OC2,-1.58% (inactive),
Cc1ccc(C(=O)C(C)CN2CCCCC2)cc1 (stereo unspecified),,1.74 µM (active)

Structure (SMILES),"activity change, negative = inhibition",Potency
CCCN1CCCC[C@H]1C(=O)Nc1c(C)cccc1C,,4.9 µM (active)
CC(=O)CC(c1ccc([N+](=O)[O-])cc1)c1c(O)c2ccccc2oc1=O (stereo unspecified),4.21% (inactive),
Cc1ncc(CSSCc2cnc(C)c(O)c2CO)c(CO)c1O,,7.76 µM (active)
CCCCS(=O)(=O)N[C@@H](Cc1ccc(OCCCCC2CCNCC2)cc1)C(=O)O,3.86% (inactive),
CCn1cc(C(=O)O)c(=O)c2cnc(N3CCCC3)nc21,-1.21% [at 11.5 µM] (inactive),
Oc1c(I)cc(I)c2cccnc12,,inactive
CN(C)CCOc1ccccc1Cc1ccccc1,,1.95 µM (active)
Cc1cc2c(cc1CC(=O)c1sccc1S(=O)(=O)Nc1onc(C)c1Cl)OCO2,,4.36 µM (active) and inactive
CC(=O)N(O)CCCCCNC(=O)CCC(=O)N(O)CCCCCNC(=O)CCC(=O)N(O)CCCCCN,9.25% (inactive),
CC(=O)Nc1c(I)cc(I)c(C(=O)O)c1I,,19.5 µM (active)
COc1ccc(C2C(=O)c3ccccc3C2=O)cc1,18.2% (inactive),
O=C1c2ccccc2C(=O)C1c1ccccc1,3.26% (inactive),
CC(=O)Oc1ccc(C(=C2CCCCC2)c2ccc(OC(C)=O)cc2)cc1,,15.5 µM (active)
O=c1[nH]c(=O)n([C@H]2CCCO2)cc1F,-2.29% (inactive),
O=c1[nH]c(=O)n([C@H]2C[C@H](O)[C@@H](CO)O2)cc1C(F)(F)F,-3.17% (inactive),
NCCc1ccn[nH]1,8.55% (inactive),
COc1ccc(CCN2CCC(Nc3nc4ccccc4n3Cc3ccc(F)cc3)CC2)cc1,,6.17 µM (active)
COc1cc(C(=S)N2CCOCC2)cc(OC)c1OC,-1.14% (inactive),
